From ChEMBL document CHEMBL3988442, “University of Dundee, Small-Polar-MMV Screening Library” (2021)

target: T1, Aspartate--tRNA(Asp/Asn) ligase (Mycobacterium tuberculosis (strain ATCC 25618 / H37Rv)) (UniProt P9WFW3); experiment: Assay for Asp RNA synthetase-1 from Mycobacterium tuberculosis; assay type: functional; parameters: scale not given: in the data most compounds retested in dose-response had high values; conditions: 30 µM
T1 sequence (whole entry): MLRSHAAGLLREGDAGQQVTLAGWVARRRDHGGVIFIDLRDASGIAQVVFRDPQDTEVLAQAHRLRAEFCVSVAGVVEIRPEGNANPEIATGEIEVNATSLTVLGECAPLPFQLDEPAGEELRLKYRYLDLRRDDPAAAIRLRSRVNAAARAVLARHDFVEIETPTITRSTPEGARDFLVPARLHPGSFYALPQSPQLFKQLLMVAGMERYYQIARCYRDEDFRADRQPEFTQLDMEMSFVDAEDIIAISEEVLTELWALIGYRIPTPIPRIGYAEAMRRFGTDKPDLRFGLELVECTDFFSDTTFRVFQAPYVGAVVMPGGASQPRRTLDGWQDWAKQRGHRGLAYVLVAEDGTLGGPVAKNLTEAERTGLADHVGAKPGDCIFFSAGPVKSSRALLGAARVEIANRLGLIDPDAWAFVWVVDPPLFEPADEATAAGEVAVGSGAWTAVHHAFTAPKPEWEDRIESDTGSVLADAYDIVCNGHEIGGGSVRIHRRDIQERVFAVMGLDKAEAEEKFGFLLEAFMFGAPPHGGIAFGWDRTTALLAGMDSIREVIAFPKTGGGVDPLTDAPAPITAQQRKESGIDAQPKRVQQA

SMILES	Percent Effect [%]
Fc1ccc(-c2nnc(CN3CCCC3Cn3cncn3)o2)cc1 (centres undefined)	-1.49
NC(=O)C1CCN(C(=O)Cn2nc(-c3ccccc3)oc2=O)C1 (centres undefined)	7.46
CCn1c(NCc2ccco2)nc2c(C)nn(C)c2c1=O	-3.66
Cc1nnc(N2CCC(CNC(=O)OC(C)(C)C)CC2)c(C#N)c1C	-0.115
CC(C)c1noc(CCCC(=O)NC2CCS(=O)(=O)C2)n1 (centres undefined)	0.955
CC[C@@H](CO)NC(=O)c1coc(COc2ccc(OC)cc2)n1	6.33
Cc1nc(C(=O)N2CCC(Cc3cnc4[nH]ccc4c3)C2)co1 (centres undefined)	1.31
COc1nn(C)c2c1CCCN(C(=O)c1ccccc1)C2	-0.268
CN(Cc1ccc(F)cc1)CC1(O)CCN(C(=O)c2cccn2C)C1 (centres undefined)	-4.54
CC(O)CN1CCN(C(=O)c2ccn(-c3cccc(Cl)c3)n2)CC1 (centres undefined)	-5.25
Cc1cnn(CC2CN(c3ncnc4ccsc34)CCO2)c1 (centres undefined)	-1.51
Cn1cc(Br)c(=O)c(NS(=O)(=O)c2cc(F)ccc2Cl)c1	-1.26
COc1ccc2c(c1)CCCN2Cc1nc2c(cnn2C)c(=O)[nH]1	-4.23
COc1cc(CNC(=O)c2c(C)noc2C(C)C)ccn1	-1.27
O=C(CSC1CCc2ccccc2NC1=O)NCCc1ccco1 (centres undefined)	-3.17
CCN(CC)CCNC(=O)c1nn(CC)cc1Cl	-6.16
CCCc1n[nH]c(C2CN(C(=O)c3ccco3)CCO2)n1 (centres undefined)	-0.955
COC(=O)COc1cccc(NS(=O)(=O)c2cc(C(=O)O)cs2)c1	-3.15
CC(C)(C)n1ncc2c1CCCC2NCc1cccc2c1OCO2 (centres undefined)	-0.568
O=C(CCC(=O)N1CCCC1c1cccs1)N1CCc2sccc2C1 (centres undefined)	-0.31

SMILES	Percent Effect [%]
COc1cccc(OCC2CCCN(C(=O)c3cnc(C)nc3O)C2)c1 (centres undefined)	-0.346
COCCN1CC(C(=O)NCc2ccnc(-n3cccn3)c2)CC1=O (centres undefined)	-0.544
CN(CC(N)=O)S(=O)(=O)c1ccc(F)cc1Cl	-2.44
O=C1OC2(CCNCC2)CN1CC(=O)N1CCCC1c1ccco1 (centres undefined)	-0.636
c1cc(-c2nc(CN3CCn4c(nnc4C4CC4)C3)cs2)cs1	-2.61
O=C(C1=CCCC1)N1CCO[C@H]2[C@@H](Oc3ccccn3)CC[C@@H]21	0.28
COc1ccc(C[C@H]2CN(c3nnc(C)s3)CC[C@@H]2OC)cc1	7.75
Cn1ccc2ccc(C(=O)N3CCN(C(=O)N4CCOCC4)CC3)cc21	-0.0331
Cc1cc(CN2CCOCS2(=O)=O)ccc1F	1.64
CC(C)N1CCC(Cc2cncc(-c3ccccc3C(=O)O)n2)CC1	1.34
Cc1nnc(C(C)NCC2(c3c(F)cccc3F)CCCC2)o1 (centres undefined)	-1.77
CCOc1ccc(Cl)c(C(=O)N(C)C)n1	-0.544
Cc1noc([C@@H]2C[C@H]3OCC[C@H]3N(S(=O)(=O)c3cccnc3)C2)n1	-1.34
COC(=O)c1cccn1C1CCN(CC(=O)NC2CCCCC2)CC1	-1.64
Cc1cnccc1CN1C[C@@H](O)[C@H](Oc2ccccc2)C1	0.283
O=C1CC2(CCCNC2)C(=O)N1Cc1ccc(F)cc1 (centres undefined)	3.3
Cc1nn(CC(C)C)c(N(C)C)c1CNCc1cc2ccccc2[nH]1	-2.12
c1cnnc(N2CCCC2CNCc2nc(-c3ccsc3)no2)c1 (centres undefined)	-0.433
c1ccc(-c2ccc(C3CNCCO3)nc2)cc1 (centres undefined)	7.81
